CYP2C19 act – increases human CYP2C19 enzyme activity; P33261; recombinant CYP2C19, luciferin-H EGE luminescence; active compounds read high; 0 = fully inhibited enzyme, 1 = untreated enzyme; activation factor at 5 µM; 96,000 tested, under 10 active;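 active = activation factor of at least 2 at 5 µM in the primary screen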;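 also: 0 = wells with 2.5 mM tranylcypromine and 1 = vehicle-only wells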
Target sequence (P33261 whole entry, looked up): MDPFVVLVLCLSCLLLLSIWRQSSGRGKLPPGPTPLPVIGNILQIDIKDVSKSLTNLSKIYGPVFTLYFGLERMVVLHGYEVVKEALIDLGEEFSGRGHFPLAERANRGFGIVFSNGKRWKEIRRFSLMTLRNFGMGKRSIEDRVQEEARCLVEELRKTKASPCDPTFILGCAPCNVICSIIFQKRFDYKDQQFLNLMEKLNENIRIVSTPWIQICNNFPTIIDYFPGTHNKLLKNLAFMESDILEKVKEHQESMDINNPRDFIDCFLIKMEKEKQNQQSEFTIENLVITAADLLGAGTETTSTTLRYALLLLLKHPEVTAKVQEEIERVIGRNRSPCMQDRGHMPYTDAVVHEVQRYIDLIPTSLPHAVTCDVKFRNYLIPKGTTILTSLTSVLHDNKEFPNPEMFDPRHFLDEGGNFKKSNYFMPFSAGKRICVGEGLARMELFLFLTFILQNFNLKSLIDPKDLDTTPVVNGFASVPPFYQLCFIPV
CYP2C19 inh – blocks human cytochrome P450 2C19; P33261; CYP2C19 Supersomes, luciferin-H EGE luminescence, 30 min; inhibition, % at 5 µM; 96,000 compounds, 21% hits; AID 778;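 active = CYP2C19 inhibition above a set limit at 5 µM in the primary screen, cut at about 50% in these data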;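 also: plate controls were negative control wells for no effect and 2.5 mM tranylcypromine positive control for full effect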
PostGolgi yeast – growth inhibition of a yeast mutant, post-Golgi transport screen. post-Golgi transport phenotypic cell assay. inhibition, % at 10 µM. 98,000 compounds, 0.9% hits. AID 739;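 also: yeast cells grown in 1536-well plates; yeast grown about 18 h at 30C before absorbance read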
CYP2C9 inhib – blocks human cytochrome P450 2C9; CYP2C9 Supersomes, luciferin-H conversion, luminescence; inhibition, % at 5 µM; 96,000 compounds, 20% hits; AID 777;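 active = blocking of liver enzyme CYP2C9 beyond about 50% at 5 µM, limit read from the data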
CYP2C9 act – increases human cytochrome P450 2C9 activity. P11712. 96,000 compounds, 1.4% hits. AID 1024. activation factor at 5 µM. recombinant CYP2C9, luciferin-H conversion, luminescence; active compounds read high; factor 1 = untreated enzyme, 0 = blocked;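 active = activation factor of 2 or more for CYP2C9 at a 5 µM dose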;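 also: 0 = sulfaphenazole-blocked wells and 1 = vehicle-only wells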
PostGolgi ctrl – growth of the yeast control strain, post-Golgi counter-screen; efflux-deficient yeast background strain, growth absorbance A615, 16 h; inhibition, % at 10 µM; 98,000 compounds, 5% hits; AID 738
* hit, by the source's call; · = no result given. This is a sample that favours compounds with a hit; in the whole collection about 32% have one here. Rule as the data show it, unless noted: active = inhibition above about 30%; inactive = the rest.

SMILES | CYP2C19 act | CYP2C19 inh | PostGolgi yeast | CYP2C9 inhib | CYP2C9 act | PostGolgi ctrl
CCN=C1SC(CC(=O)Nc2sc(C)c(C)c2C(=O)OC)C(=O)N1CC (stereo not given) | 0.6 | 42 | -7 | 17 | 0.8 | -12
CC1CCN(CC(=O)Nc2sc3c(c2C#N)CCC3)CC1 | 0.6 | 43 | -8 | 56* | 0.4 | 4
COCc1n[nH]c(=S)n1-c1cccc2ccccc12 | 1 | -3 | 0 | -7 | 1.1 | -2
NC(=O)CCc1c[nH]c2ccccc12 | 0.9 | 6 | 4 | -24 | 1.2 | -4
COC(=O)c1cc(=O)n(CCc2ccc(OC)c(OC)c2)c(=Nc2ccc(F)c(Cl)c2)s1 | 0.4 | 57* | 0 | 76* | 0.2 | 15
COc1ccc(NC(=O)C(C)N(c2ccc(C)cc2)S(C)(=O)=O)cc1 (stereo not given) | 0.1 | 90* | 1 | 74* | 0.3 | 19
N/C(=N\c1nc2c(c(=O)[nH]1)CCCC2)Nc1ccccc1Sc1ccccc1 | 0.5 | 46 | 1 | 63* | 0.4 | 12
Cc1cc(OCC(=O)N2CCc3ccccc3C2)c2c(-c3ccccc3)cc(=O)oc2c1 | 0.1 | 86* | 5 | 97* | 0 | 51*
CCOC(=O)CSc1[nH]c(=O)cc(C)c1C#N | 0.9 | 6 | -8 | 33 | 0.7 | 17
O=C(Cc1ccccc1)NCC(=O)OCC(=O)c1ccc(OC(=O)c2ccccc2)cc1 | 1 | 1 | 3 | 15 | 0.8 | -1
Clc1ccc(CSc2nnc(/C=C/c3ccccc3)o2)cc1 | 0.9 | 9 | -12 | 14 | 0.9 | 26
COc1cc2c(cc1OC)C1=C(C#N)CC/C(=N\S(=O)(=O)c3ccccc3)N1CC2 | 0.3 | 69* | 3 | 87* | 0.1 | 7
CC(OC(=O)c1ccco1)C(=O)NCc1cccs1 (stereo not given) | · | · | 10 | · | · | -16
CCC1=NN(C(=O)C(=O)Nc2ccccc2OC)C(O)(C(F)(F)F)C1 (stereo not given) | 0.8 | 15 | 0 | 62* | 0.4 | 22
Cc1snc(S(=O)(=O)Cc2ccccc2Cl)c1C#N | 0.6 | 38 | 24 | 4 | 1 | -4
CC(NC(=O)c1cccnc1)C(c1cccs1)N1CCN(C)CC1 (stereo not given) | 0.9 | 9 | -5 | 1 | 1 | 0
CC1CN(c2nc3ccccc3nc2C(C#N)C(=O)NC2CCCCC2)CC(C)O1 (stereo not given) | 0.7 | 26 | · | 47 | 0.5 | ·
CCN1CCN(c2nc3ccccc3nc2C(C#N)S(=O)(=O)c2ccc(C)c(C)c2)CC1 (stereo not given) | 0.9 | 8 | 3 | 1 | 1 | 6
COc1ccc2[nH]c3c(c2c1)CCn1c-3nc2ccccc2c1=O | 0.3 | 75* | 3 | 42 | 0.6 | 8
CCn1c(SCc2ccc(Cl)cc2Cl)nc2nc3c(cc2c1=O)CCCC3 | 0.9 | 8 | 2 | 43 | 0.6 | 6
CCc1nnc(NC(=O)CCC(=O)N2CCN(c3ccccn3)CC2)s1 | 1 | 0 | 1 | -9 | 1.1 | 1
COc1ccccc1C1CN=NC12CCCc1ccccc1C2=O (stereo not given) | 0.3 | 71* | -14 | 51* | 0.5 | 35*
O=C(CC1Sc2ncnn2C1=O)Nc1ccc(Br)cc1 (stereo not given) | 0.2 | 76* | -3 | 20 | 0.8 | 9
CN1CCOCCOCCN(C)C1=O | 0.9 | 6 | 3 | 0 | 1 | 0
COCCCNC(=O)c1cn(Cc2c(F)cccc2Cl)nn1 | 0.9 | 14 | -8 | 17 | 0.8 | 19
SMILES | CYP2C19 act | CYP2C19 inh | PostGolgi yeast | CYP2C9 inhib | CYP2C9 act | PostGolgi ctrl
COc1ccc(Cl)cc1NC(=O)CCc1ccccc1 | 0.2 | 83* | -7 | -205 | 3* | 8
O=C(CSc1nnc(-c2ccccc2)o1)c1nnc(-c2ccccc2)o1 | 0.9 | 9 | -7 | 74* | 0.3 | -5
COc1ccc(C=Nc2cccc3c(=O)[nH][nH]c(=O)c23)c2ccccc12 | 0.6 | 42 | -4 | 79* | 0.2 | 8
COC(=O)CNC(=O)CN1c2cccc3cccc(c23)S1(=O)=O | 0.9 | 14 | 3 | -109 | 2.1* | 1
CCn1cnc2c1c(=O)n(Cc1csc(-c3ccccc3)n1)c(=O)n2Cc1ccccc1 | 0.1 | 86* | -2 | 89* | 0.1 | 48*
CCOC(=O)CCS(=O)(=O)c1ccc(-c2ccc(S(=O)(=O)CCC(=O)OCC)cc2)cc1 | 1.2 | -20 | -9 | -4 | 1 | -5
c1ccc(CCNc2nc(-c3cccnc3)cs2)cc1 | 0.1 | 92* | -1 | 59* | 0.4 | 14
O=C(COC(=O)c1cnccn1)c1ccccc1 | 0.9 | 8 | 5 | 82* | 0.2 | -15
O=C(O)C1CCCCC1C(=O)Nc1ccccc1F (stereo not given) | 0.8 | 24 | -12 | 7 | 0.9 | 42*
Cn1c(=O)c2c(nc(SCC(=O)N3CCc4ccccc4C3)n2C)n(C)c1=O | 0.9 | 9 | 1 | 14 | 0.9 | 11
COC(=O)c1ccc(CSc2nc3ccccc3c(=O)n2CC(C)C)o1 | 0.6 | 38 | -1 | 57* | 0.4 | 27
O=C(c1ccccc1)N1CCN(C2c3cccc4cccc(c34)C2NS(=O)(=O)c2ccccc2)CC1 (stereo not given) | 0.5 | 52* | 3 | 75* | 0.3 | 15
COc1cccc(N=C2SC(C(=O)Nc3ccccc3F)CC(=O)N2C)c1 (stereo not given) | 0.6 | 36 | 3 | 62* | 0.4 | 4
Cc1ccc(C2C(C(=O)c3sc(C)nc3C)=C(O)C(=O)N2CCCN(C)C)o1 (stereo not given) | 1.1 | -15 | · | -7 | 1.1 | ·
Brc1ccc(CSc2ncnc3nc[nH]c23)cc1 | 0.4 | 56* | -12 | 19 | 0.8 | 20
CCOC(=O)C1CCN(Cc2nc3ccccc3c(=O)n2-c2ccc(F)cc2)CC1 | 0.9 | 13 | -1 | 68* | 0.3 | 12
COC(=O)c1cccc(NC(=O)CN2CCN(c3ccc(OC)cc3)CC2)c1 | 0.4 | 65* | -3 | 86* | 0.1 | 3
CCCCNC(=O)c1onc(CSc2ccc(F)c(F)c2)c1C(=O)O | 1 | 1 | 3 | 73* | 0.3 | 8
COC(=O)[C@H](C)NC(=O)COc1ccccc1 | 1 | -2 | -2 | -4 | 1 | 10
O=C(COC(=O)c1ccccc1Nc1ccccc1)c1ccccc1 | 0.7 | 30 | -8 | 57* | 0.4 | 2
COc1ccc(C2C(C(=O)OCC(=O)NC(C)(C)C)CCC(=O)N2c2ccc(C)cc2)cc1OC (stereo not given) | 0.9 | 13 | -4 | 26 | 0.7 | 10
COc1ccc(/C(O)=C2/C(=O)C(=O)N(c3ncccn3)C2c2ccc(OC)c(OC)c2)cc1 (stereo not given) | 1.2 | -17 | 4 | -25 | 1.2 | 2
COC(=O)c1ccccc1NC(=O)C1CCN(C(=O)c2cc(OC)cc(OC)c2)CC1 | 0.9 | 15 | 3 | 33 | 0.7 | 18
